Results published in PubChem BioAssay AID485270 (The Scripps Research Institute Molecular Screening Center, 2010).
About 5,800 (1.8%) of roughly 330,000 compounds were called active. The sample holds actives, similar compounds and a random draw of the others, so the mix is not that of the screen. A number with no mark means an inactive call. Rule as the data show it: active = inhibition mostly above about 38% (no sharp cut-off); inactive = mostly below about 40%.

Molecular target: Orexin/Hypocretin receptor type 1 (Homo sapiens) (UniProt O43613)
Sequence (O43613 whole entry, looked up): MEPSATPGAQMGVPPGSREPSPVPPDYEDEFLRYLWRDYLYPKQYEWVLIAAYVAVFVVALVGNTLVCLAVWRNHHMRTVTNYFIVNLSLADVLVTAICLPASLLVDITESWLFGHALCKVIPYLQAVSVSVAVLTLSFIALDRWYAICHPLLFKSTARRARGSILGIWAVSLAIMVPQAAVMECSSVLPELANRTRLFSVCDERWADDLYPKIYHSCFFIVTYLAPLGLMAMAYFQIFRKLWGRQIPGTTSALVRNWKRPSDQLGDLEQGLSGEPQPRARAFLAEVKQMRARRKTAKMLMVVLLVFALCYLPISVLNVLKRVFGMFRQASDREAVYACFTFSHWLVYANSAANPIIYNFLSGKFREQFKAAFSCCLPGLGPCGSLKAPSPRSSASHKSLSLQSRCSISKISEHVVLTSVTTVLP
Experiment: blocks the human orexin 1 receptor (AID 485270);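 also: 0% = agonist challenge alone and 100% = reference antagonist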
Conditions: OX1R-expressing cells, FRET antagonist read-out; at 6.6 µM; hits give high values

CCN1CCN(c2ccc([N+](=O)[O-])cc2C#N)CC1 was tested. Which inhibition did it give?
The inhibition was 30.8%.

For O=C(N/N=C/c1c(O)n(Cc2ccccc2)c(=O)[nH]c1=O)c1ccccc1, which inhibition is on record?
The inhibition was 20.1%.

With Cc1cccc2c(CCN)c[nH]c12 as the compound, how does the inhibition read?
Its inhibition is 13.2%.

CC(=O)Nc1ccc(C(=O)C(Cc2ccccc2)N(C)C)cc1 (stereo not given) was tested. Which inhibition did it give?
Its inhibition is 4.57%.

With CN1CCN(Cc2ccc(OC(F)(F)F)cc2)CC1 as the compound, how does the inhibition read?
Its inhibition is 2.95%.

CCOCCc1c(O)[nH]c(=S)[nH]c1=O was tested. Which inhibition did it give?
The inhibition was -2.14%.

For CN1CCN(c2cc(N3CCNCC3)ccc2[N+](=O)[O-])CC1, which inhibition is on record?
Its inhibition is 61% (active).

How did the inhibition turn out when O=c1[nH]c(CN2CC=C(c3ccccc3)CC2)nc2scc(-c3cccs3)c12 was run?
The inhibition was 7.54%.

CCN(CC)c1ccc([N+](=O)[O-])c2cccnc12 was tested. Which inhibition did it give?
Its inhibition is 28.8%.

How did the inhibition turn out when CN(c1ccccc1)c1ccc([N+](=O)[O-])c2nonc12 was run?
The inhibition was 73.5% (active).

Which inhibition does the source give for Cc1nc2ccc(N3CCN(C)CC3)cc2nc1C here?
The inhibition was 36.4%.

For O=C(CSC1c2ccccc2-c2ccccc21)N/N=C/c1ccccc1, which inhibition is on record?
The inhibition was 53.4%.

Which inhibition does the source give for COc1ccc2c(c1O)-c1cccc3c1[C@@H](C2)N(C)CC3 here?
Its inhibition is 21.8%.

Which inhibition does the source give for COc1ccccc1N=Nc1c(O)[nH]c(=S)[nH]c1=O here?
Its inhibition is 55.9% (active).

Which inhibition does the source give for O=C(Cc1ccccc1)N1CCN(C2CCCCCC2)CC1 here?
The inhibition was -3.88%.

How did the inhibition turn out when COc1cccc(-c2nc3ccc(N4CCN(C)CC4)cc3[nH]2)c1 was run?
Its inhibition is 20.4%.

O=C1N=c2ccccc2=C/C1=C\c1c(O)[nH]c(=S)[nH]c1=O was tested. Which inhibition did it give?
Its inhibition is 42.6%.

For O=C(N/N=C/c1c(O)n(C2CC2)c(=S)[nH]c1=O)c1ccccc1, which inhibition is on record?
The inhibition was 48.4% (active).

For CNC(=O)Nc1ccc(C(O)(C(=O)OC)C(F)(F)F)cc1 (stereo not given), which inhibition is on record?
Its inhibition is 1.75%.

O=C(N/N=C/c1c(O)n(C2CC2)c(=S)[nH]c1=O)c1ccccc1Cl was tested. Which inhibition did it give?
The inhibition was 16.5%.
